Test [1] is described as follows: NCI Yeast Anticancer Drug Screen. Data for the rad50 strain (AID 155).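 Also: 0% = growth of vehicle-only cultures of the same strain.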 To be noted: S. cerevisiae rad50 strain growth inhibition, stronger effect = higher value. The method in brief:
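Genetically altered yeast (DNA repair pathway); compound treatment; growth inhibition vs vehicle ctrl.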

Test [2] is described as follows: NCI Yeast Anticancer Drug Screen. Data for the mec2-1 strain (AID 157). Particulars: S. cerevisiae mec2-1 strain, stronger effect = higher value. The method in brief:
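Mutant yeast (mec2-1) grown with compound; growth inhibition relative to vehicle control reported.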

A short description of test [3]: NCI Yeast Anticancer Drug Screen. Data for the sgs1 mgt1 strain (AID 161).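 Also: 0% = growth of cultures given vehicle only.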 To be noted: S. cerevisiae sgs1 mgt1 strain, stronger effect = higher value. The method in brief:
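Yeast cells carrying a defined DNA-repair defect were exposed to test compounds. Growth inhibition was measured relative to vehicle-treated controls.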

Test [4] is described as follows: NCI Yeast Anticancer Drug Screen. Data for the cln2 rad14 strain (AID 165).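 Also: 0% = growth equal to vehicle treated cultures.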 Particulars: S. cerevisiae cln2 rad14 strain, stronger effect = higher value. The method in brief:
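Readout is yeast growth inhibition versus vehicle-treated controls, using a strain with cln2 and rad14 alterations exposed to compound.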

Test [5] in a line: NCI Yeast Anticancer Drug Screen. Data for the bub3 strain (AID 167). Particulars: S. cerevisiae bub3 mutant strain, stronger effect = higher value. The method in brief:
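Yeast carrying a defined mutation is treated with each compound, and growth is compared with that of vehicle-exposed cells to give inhibition.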

A short description of test [6]: NCI Yeast Anticancer Drug Screen. Data for the mlh1 rad18 strain (AID 175). To be noted: S. cerevisiae mlh1 rad18 strain growth inhibition, stronger effect = higher value. The method in brief: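 Genetically defined yeast (DNA repair-deficient) exposed to compounds; growth inhibition determined relative to vehicle.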
Test [7] is described as follows: NCI Yeast Anticancer Drug Screen. Data for the wt2 strain (AID 169).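 Also: 0% = growth of vehicle-treated yeast cultures.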 Particulars: S. cerevisiae wt2 strain growth inhibition, stronger effect = higher value. An outline of the steps:
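Against vehicle-treated controls, the growth of yeast exposed to each compound was compared, and the inhibition was recorded.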

[8] abbreviates: at 5.0 µM (retest, dose inferred, filed as 0.5).
The mark [9] stands for this setting: at 50.0 µM (retest, dose inferred, filed as 5.0).

Several values for one entry are separate records, joined by “and”; a condition that tells them apart may be missing. Equal values may be shown once. This is part of a sample that, as a whole, favours compounds with a hit. Of some 79,000 tested, about 15% had one in any assay. Where a structure was tested more than once in an assay, its records may differ in their call. Activity calls are given as the source filed them. Rule as the data show it: active = growth inhibition above about 70%; inactive = the rest.

The results in this text go back to PubChem BioAssay (NCI).

As to `CCOC(=O)/C(C#N)=C\c1ccc([N+](=O)[O-])o1`, the growth inhibition in test [1] (setting [8]) was 15% (inactive); in test [1] (setting [9]), 98% (active); in test [1] (at 50.0 µM), -8.25% (inactive) and 99% (active); in test [2] (setting [8]), 12% (inactive); in test [2] (setting [9]), 99% (active); in test [2] (at 50.0 µM) it was -12.1% (inactive) and 99.3% (active). For the same compound, the growth inhibition in test [3] (setting [8]) was 8% (inactive); in test [3] (setting [9]) it was 99% (active); in test [3] (at 50.0 µM), -20.9% (inactive) and 99.3% (active); in test [4] (setting [8]), 4% (inactive); in test [4] (setting [9]), 98% (active); in test [4] (at 50.0 µM), 19.1% (inactive) and 99% (active). In addition, the growth inhibition is 12% (inactive) in test [5] (setting [8]); 99% (active) in test [5] (setting [9]); -13.4% (inactive) and 99.2% (active) in test [5] (at 50.0 µM); 16% (inactive) in test [6] (setting [8]); 99% (active) in test [6] (setting [9]); -16.9% (inactive) and 99% (active) in test [6] (at 50.0 µM).
Consider `CC(=O)c1ccc(N)cc1`, for which the growth inhibition in test [1] (setting [8]) is 35% (inactive); in test [1] (setting [9]) it was 73% (active); in test [1] (at 50.0 µM), 7.3% (inactive); in test [2] (setting [8]), 50% (inactive); in test [2] (setting [9]) it was 100% (active); in test [2] (at 50.0 µM), 15.3% (inactive). Also, the growth inhibition in test [3] (setting [8]) was 7% (inactive); in test [3] (setting [9]), 52% (inactive); in test [3] (at 50.0 µM), 26.8% (inactive); in test [4] (setting [8]), 12% (inactive); in test [4] (setting [9]), 39% (inactive); in test [4] (at 50.0 µM), -1.3% (inactive). For the same compound, the growth inhibition in test [5] (setting [8]) is 30% (inactive); in test [5] (setting [9]), 99% (active); in test [5] (at 50.0 µM), -2.8% (inactive); in test [6] (setting [8]) it was 62% (inactive); in test [6] (setting [9]), 96% (active); in test [6] (at 50.0 µM) it was 20.1% (inactive).
`Nc1ccccc1Oc1ccc(Cl)cc1Cl`: the growth inhibition in test [7] (at 1.2 µM) was -3% (inactive); in test [7] (at 3.7 µM), -16% (inactive); in test [7] (at 11.0 µM) it was -8% (inactive); in test [7] (at 33.0 µM), 95% (active); in test [7] (at 100.0 µM), 99% (active).
Turning to `CC[N](CC)[Ge]([CH2]C)[CH2]C.C[CH2][Ge]([CH2]C)[CH2]C`, the growth inhibition is 19% (inactive) in test [2] (setting [8]); 100% (active) in test [2] (setting [9]); 90.3% (active) in test [2] (at 50.0 µM); 32% (inactive) in test [3] (setting [8]); 99% (active) in test [3] (setting [9]); 90% (active) in test [3] (at 50.0 µM). Besides, the growth inhibition in test [4] (setting [8]) is 54% (inactive); in test [4] (setting [9]) it was 98% (active); in test [4] (at 50.0 µM), 92.5% (active); in test [5] (setting [8]) it was 24% (inactive); in test [5] (setting [9]), 99% (active); in test [5] (at 50.0 µM) it was 90% (active). In addition, the growth inhibition in test [6] (setting [8]) is 37% (inactive); in test [6] (setting [9]) it was 99% (active); in test [6] (at 50.0 µM), 92.3% (active).
For `COc1cc2c(c(OC)c1OC)-c1ccc(SC)c(=O)cc1C(NC(=O)c1ccccc1)CC2` (stereo not given), the growth inhibition in test [2] (setting [8]) was -20% (inactive); in test [2] (setting [9]) it was 61% (inactive); in test [2] (at 50.0 µM) it was 86.9% (active); in test [3] (setting [8]), 5% (inactive); in test [3] (setting [9]), 81% (active); in test [3] (at 50.0 µM), 83.5% (active). In addition, the growth inhibition was 11% (inactive) in test [4] (setting [8]); 48% (inactive) in test [4] (setting [9]); 52.9% (inactive) in test [4] (at 50.0 µM); -29% (inactive) in test [5] (setting [8]); 63% (inactive) in test [5] (setting [9]); 78.5% (active) in test [5] (at 50.0 µM). Besides, the growth inhibition in test [6] (setting [8]) is -6% (inactive); in test [6] (setting [9]) it was 70% (active).
Consider `OCC(O)C(O)C(O)C(O)C(/C=N/Nc1ccccc1)=N/Nc1ccccc1` (stereo not given), for which the growth inhibition in test [1] (setting [8]) was -19% (inactive); in test [1] (setting [9]), 91% (active); in test [2] (setting [8]) it was -5% (inactive); in test [2] (setting [9]), 61% (inactive); in test [3] (setting [8]), -39% (inactive); in test [3] (setting [9]) it was 30% (inactive). Besides, the growth inhibition was 2% (inactive) in test [4] (setting [8]); 82% (active) in test [4] (setting [9]); -3% (inactive) in test [5] (setting [8]); 54% (inactive) in test [5] (setting [9]); 8% (inactive) in test [6] (setting [8]); 86% (active) in test [6] (setting [9]).
As for `NC(=O)NC(=O)C(Cc1ccc(Cl)cc1)c1ccccc1` (stereo not given), the growth inhibition in test [2] (setting [8]) is -6% (inactive); in test [2] (setting [9]), 8% (inactive); in test [2] (at 50.0 µM) it was -13.2% (inactive); in test [3] (setting [8]) it was 1% (inactive); in test [3] (setting [9]), 7% (inactive); in test [3] (at 50.0 µM), -5.75% (inactive). The growth inhibition in test [4] (setting [8]) was 4% (inactive); in test [4] (setting [9]) it was 19% (inactive); in test [4] (at 50.0 µM), -65.7% (inactive); in test [5] (setting [8]), 6% (inactive); in test [5] (setting [9]), 20% (inactive); in test [5] (at 50.0 µM), -52.6% (inactive). Also, the growth inhibition in test [6] (setting [8]) was -13% (inactive); in test [6] (setting [9]), 5% (inactive); in test [6] (at 50.0 µM), 2.15% (inactive).
Regarding `NCCCC(=O)O`, the growth inhibition in test [1] (at 50.0 µM) is -5.85% (inactive) [middle of 4 runs]; in test [4] (at 50.0 µM) it was 6.95% (inactive) [middle of 4 runs]; in test [5] (at 50.0 µM) it was -15.2% (inactive) [middle of 4 runs].
Consider `CC(C)C1=CC23CCC4C(C)(C(=O)O)CCCC4(C)C2CC1C1C(=O)OC(=O)C13` (stereo not given), for which the growth inhibition was 96% (active) in test [2] (setting [8]); 100% (active) in test [2] (setting [9]); 99.5% (active) and 99.7% (active) in test [2] (at 50.0 µM); 87% (active) in test [3] (setting [8]); 100% (active) in test [3] (setting [9]); 99.6% (active) and 49.5% (inactive) in test [3] (at 50.0 µM). The growth inhibition is 85% (active) in test [4] (setting [8]); 99% (active) in test [4] (setting [9]); 99% (active) and 98.5% (active) in test [4] (at 50.0 µM); 90% (active) in test [5] (setting [8]); 99% (active) in test [5] (setting [9]); 99% (active) and 99.5% (active) in test [5] (at 50.0 µM). For the same compound, the growth inhibition was 90% (active) in test [6] (setting [8]); 99% (active) in test [6] (setting [9]); 99.4% (active) and 99.5% (active) in test [6] (at 50.0 µM).
`COC1/C=C/OC2(C)Oc3c(C)c(O)c4c(c3C2=O)C(=O)C=C(NC(=O)/C(C)=C\C=C\C(C)C2OC(C)(C)OC(C2C)C(C)C(OC(C)=O)C1C)C4=O` (stereo not given): the growth inhibition in test [2] (setting [8]) was 30% (inactive); in test [2] (setting [9]), 79% (active); in test [2] (at 50.0 µM), 57.3% (inactive); in test [3] (setting [8]), -3% (inactive); in test [3] (setting [9]), 73% (active); in test [3] (at 50.0 µM), 60.8% (inactive). For the same compound, the growth inhibition was 1% (inactive) in test [4] (setting [8]); 89% (active) in test [4] (setting [9]); 57% (inactive) in test [4] (at 50.0 µM); 2% (inactive) in test [5] (setting [8]); 74% (active) in test [5] (setting [9]); 45.8% (inactive) in test [5] (at 50.0 µM). Moreover, the results for the growth inhibition in test [6] (setting [8]), in test [6] (setting [9]) and in test [6] (at 50.0 µM) were 3% (inactive), 92% (active) and 60.8% (inactive), respectively.
